# High-throughput results: PubChem, several laboratories
# CYP2C19 act = human CYP2C19 activators, primary screen, biochemical, luminescence; Cytochrome P450 2C19 (Homo sapiens), P33261; AID 1025, 2008; recombinant CYP2C19, luciferin-H EGE luminescence; active compounds read high; 0 = fully inhibited enzyme, 1 = untreated enzyme; activation factor at 5 µM; 96,000 tested, under 10 active;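 active means activation factor of at least 2 at 5 µM in the primary screen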;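 further: 0 = wells with 2.5 mM tranylcypromine and 1 = vehicle-only wells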
# Target sequence (P33261 whole entry, looked up): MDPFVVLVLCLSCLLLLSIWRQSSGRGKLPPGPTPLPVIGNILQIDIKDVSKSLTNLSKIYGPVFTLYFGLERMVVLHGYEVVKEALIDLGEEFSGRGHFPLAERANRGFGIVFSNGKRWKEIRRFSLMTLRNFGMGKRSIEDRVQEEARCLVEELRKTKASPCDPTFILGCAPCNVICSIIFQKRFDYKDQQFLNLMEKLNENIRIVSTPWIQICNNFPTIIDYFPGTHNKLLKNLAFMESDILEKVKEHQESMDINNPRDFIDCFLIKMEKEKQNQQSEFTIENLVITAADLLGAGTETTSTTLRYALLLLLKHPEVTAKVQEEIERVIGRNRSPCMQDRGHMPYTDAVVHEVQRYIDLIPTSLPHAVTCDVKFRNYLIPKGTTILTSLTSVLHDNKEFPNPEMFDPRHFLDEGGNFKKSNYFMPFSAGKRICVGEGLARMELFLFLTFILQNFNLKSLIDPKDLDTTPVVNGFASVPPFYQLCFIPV
# Plk1 PBD FP = Plk1 polo box domain binding inhibitors, primary screen, biochemical, fluorescence polarization. inhibition, %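 (tested at about 20 µM)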. Serine/threonine-protein kinase PLK1 (Homo sapiens), P53350. hit rate 0.13% among 97,000. Plk1 PBD phosphopeptide binding; in the data active means inhibition above about 34%, passing the limit was not always enough
# CYP2C9 inhib = blockers of cytochrome P450 2C9 activity – biochemical, luminescence, ADME assay, primary screen; P11712; CYP2C9 Supersomes, luciferin-H conversion; inhibition, % at 5 µM; hit rate 20% among 96,000; AID 777, 2007;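 active means blocking of liver enzyme CYP2C9 beyond about 50% at 5 µM, limit read from the data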
# CYP2C19 inhib = blockers of cytochrome P450 2C19 activity – biochemical, luminescence, ADME assay, primary screen | P33261 | CYP2C19 Supersomes, luciferin-H EGE luminescence, 30 min | inhibition, % at 5 µM | hit rate 21% among 96,000;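 active means CYP2C19 inhibition above a set limit at 5 µM in the primary screen, cut at about 50% in these data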;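 further: plate controls were negative control wells for no effect and 2.5 mM tranylcypromine positive control for full effect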
# CYP2C9 act = human CYP2C9 activators, primary screen, biochemical, luminescence | activation factor at 5 µM | hit rate 1.4% among 96,000 | Cytochrome P450 2C9 (Homo sapiens), P11712 | recombinant CYP2C9, luciferin-H conversion; active compounds read high; factor 1 = untreated enzyme, 0 = blocked;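 active means activation factor of 2 or more for CYP2C9 at a 5 µM dose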;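 further: 0 = sulfaphenazole-blocked wells and 1 = vehicle-only wells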
# PLK1 inh = human PLK1 kinase inhibitors, primary screen, biochemical, TR-FRET | recombinant PLK1 kinase, TR-FRET peptide phosphorylation | hit rate 0.53% among 97,000 | Serine/threonine-protein kinase PLK1 (Homo sapiens), P53350 | inhibition, % at 10 µM;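 active means inhibition of 50% or more in the single-concentration screen; inactive means inhibition below 50%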;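 further: 0% = DMSO max control and 100% = H-89 dihydrochloride min control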
# * hit, by the source's call; . = no result given. Only some compounds are listed: those with a hit (about 28% of all), similar ones and a draw of the others.
SMILES,CYP2C19 act,Plk1 PBD FP,CYP2C9 inhib,CYP2C19 inhib,CYP2C9 act,PLK1 inh
CC(C)(C)OC(=O)N[C@@H](Cc1ccccc1)c1nnc(S(=O)(=O)Cc2cccc(F)c2)o1,0.6,-17,60*,42,0.4,-5
O=C(NCc1cccs1)C1CCCN1S(=O)(=O)c1ccccc1F (configuration not stated),0.5,-26,33,53*,0.7,12
CC(C)C12CN3CC(C(C)C)(CN(C1)C3c1ccc3c(c1)OCO3)C2=O (configuration not stated),0.1,-7,75*,92*,0.2,-9
CC1=C(C(=O)Nc2ccc([N+](=O)[O-])cc2)C(c2cccc(C(F)(F)F)c2)NC(=S)N1c1ccccc1 (configuration not stated),0.9,-20,89*,15,0.1,-15
CCN(CC)S(=O)(=O)c1cc(OC)c(Cl)cc1Cl,0,-5,-204,97*,3*,-6
COc1cc(NC(=O)C2CCCN(c3ncccn3)C2)cc(OC)c1 (configuration not stated),.,13,.,.,.,-7
CCOC(=O)N1CCC(N2Cc3cccc(C(=O)NCc4ccc(C)cc4)c3C2=O)CC1,0.8,-21,70*,25,0.3,-13
CCCC(c1nnnn1C1CCCC1)N1CCN(c2ccccc2F)CC1 (configuration not stated),0.2,-1,97*,80*,0,3
CCCc1[nH][nH]c(=O)c1C(c1ccccc1)C(C#N)C#N (configuration not stated),0.4,-7,62*,58*,0.4,4
CN(C)c1ccc(CNc2ccc3c(c2)ncn3C)cc1,0.3,-6,2,70*,1,-8
CCOC(=O)Cn1nc(/C=C/c2ccc(C(C)C)cc2)ccc1=O,0.9,18,19,12,0.8,-12
Cc1cc(S(=O)(=O)N2CCN(c3ccc(F)cc3)CC2)c(C)s1,0.7,8,41,29,0.6,-9
O=C(Nc1ccc(S(=O)(=O)N2CCCCC2)cc1)c1ccncc1,0,-34,98*,99*,0,-6
COc1cccc(C(=O)N(Cc2nc(-c3cccc(C)c3)no2)C(C)C)c1OC,0.3,-9,82*,74*,0.2,-13
CCOC(=O)c1ccc(NC(=O)CSc2nnc(C3CC3)n2CC)cc1,.,0,.,.,.,-8
C/C(=N\NS(=O)(=O)c1ccc(Cl)c([N+](=O)[O-])c1)c1cc2ccccc2o1,0,-3,100*,97*,0,-11
CC1(C)Cc2c(C#N)c(OCC(=O)c3ccc(Cl)cc3)nc(-c3ccoc3)c2CO1,0.2,-11,38,79*,0.6,-2
Cn1c(SCCCC(=O)c2ccc(F)cc2)nnc1-c1ccncc1,0.3,3,59*,71*,0.4,-2
CCN(CC)S(=O)(=O)c1ccc2oc(C(=O)NCC3COc4ccccc4O3)c(C)c2c1 (configuration not stated),0.7,.,76*,34,0.2,.
Nc1sc(-c2ccccc2)cc1C(=O)O,0.6,30,64*,37,0.4,3
COc1ccc(Cc2nc3ccc(S(=O)(=O)N4CCOCC4)cc3[nH]2)cc1,0.8,-5,19,23,0.8,-1
O=C(CCn1c(=O)c2ccccc2n(CC(=O)NC2CCCC2)c1=O)NCc1ccco1,0.8,27,54*,16,0.5,-18
Cc1nn(Cc2ccccc2Cl)c2sc(C(=O)OC3CCCC3=O)cc12 (configuration not stated),0,16,84*,98*,0.2,-1
CCCc1cc(=O)oc2cc(OCC(=O)OC)cc(OCC(=O)OC)c12,0.5,-3,61*,49,0.4,2
CCN(CC)S(=O)(=O)c1cccc(-c2nnc(SCC(=O)c3cc(C)n(C4CC4)c3C)o2)c1,0.4,.,70*,64*,0.3,.
SMILES,CYP2C19 act,Plk1 PBD FP,CYP2C9 inhib,CYP2C19 inhib,CYP2C9 act,PLK1 inh
CC12CNCC(C)(CN(C(c3ccccc3)c3ccccc3)C1)C2,.,3,.,.,.,-8
Cc1ccc(-n2c(=O)cc(NCc3cccnc3)[nH]c2=O)cc1,0.9,13,8,11,0.9,-5
COc1ccccc1C(=O)NCCc1nc2ccccc2n1C,0,.,-13,97*,1.1,.
Cc1cccc(-c2noc(CN(C(=O)C(c3ccccc3)c3ccccc3)C(C)C)n2)c1,0.9,17,51*,11,0.5,3
Cc1ccc(OCC(=O)c2ccc3c(c2)CCCC3)cc1C,1,3,-40,2,1.4,-3
Cc1cc([N+](=O)[O-])nn1CC(=O)NNC(=S)Nc1ccc(Cl)cc1,0.9,3,25,8,0.7,9
O=C(c1cccc(S(=O)(=O)N2CCOCC2)c1)N1CCCC1,1,-23,1,4,1,-2
Clc1ccc(-n2nnnc2SCc2c(-c3ccccc3)nc3sccn23)cc1,0.8,-3,89*,25,0.1,-6
CN1C(=O)/C(=C\c2ccccc2)Sc2ccc(C(=O)N3CCN(c4ccccn4)CC3)cc21,0.3,-28,77*,72*,0.2,-5
Cc1cc(C)cc(N2C(=O)N(c3ccccc3C)C3CS(=O)(=O)CC32)c1 (configuration not stated),0.1,-11,9,94*,0.9,-19
COc1ccccc1C1CC(=O)Nc2cc3c(cc21)OCCO3 (configuration not stated),0.7,11,74*,33,0.3,-9
COC(=O)c1ccc(NC(=O)CN(C)S(=O)(=O)c2ccc(OC)c(C)c2)cc1,0.7,10,-18,26,1.2,-5
CCOC(=O)c1sc2cc([N+](=O)[O-])cc(SCC(=O)OC)c2c1N,0.4,-10,87*,60*,0.1,-8
O=C(CCNc1cccc(Cl)c1)c1cccs1,0.6,1,13,36,0.9,-3
O=C(CCS(=O)(=O)c1ccc(Cl)cc1)N1CCN(S(=O)(=O)c2cccs2)CC1,.,-5,.,.,.,0
Cc1cccn2cc(CCNC(=O)c3ccc(Br)o3)nc12,0.8,9,7,22,0.9,-13
Cc1ccc(C(=O)COC(=O)c2cc(Cl)nc3ccccc23)cc1C,0.8,-13,-104,21,2*,-3
COc1ccc(NS(=O)(=O)c2ccc3c(c2)oc(=O)n3C)c(OC)c1,0,1,30,96*,0.7,-13
O=C(CN1CCN(Cc2ccc3c(c2)OCO3)CC1)c1c[nH]c2ccccc12,1,-17,18,3,0.8,-13
CCOc1ccc(Cl)cc1S(=O)(=O)N1CCN(c2ccc(F)cc2)CC1,0,4,-143,100*,2.4*,-7
COC(=O)c1ccc(O)c(Sc2cc(C(=O)OC)ccc2O)c1,0.1,24,100*,88*,0,-11
Cc1ccc(NCCC(=O)c2ccc(Cl)cc2)cc1C,0.4,-14,5,59*,1,-6
CSC1=NCCN1C(=O)c1ccco1,1,2,19,3,0.8,-4
